# ST2 inh: inhibitors of human ST2 (IL1RL1) binding to IL-33, primary screen, biochemical, AlphaLISA. Interleukin-1 receptor-like 1 (Homo sapiens), Q01638. AlphaLISA ST2-Fc/biotin-IL-33 interaction, 1 h. inhibition, % for hits at 17 µM. 78,000 tested, 2.3% active; in the data active = inhibition above about 30%
# Target sequence (Q01638 whole entry, looked up): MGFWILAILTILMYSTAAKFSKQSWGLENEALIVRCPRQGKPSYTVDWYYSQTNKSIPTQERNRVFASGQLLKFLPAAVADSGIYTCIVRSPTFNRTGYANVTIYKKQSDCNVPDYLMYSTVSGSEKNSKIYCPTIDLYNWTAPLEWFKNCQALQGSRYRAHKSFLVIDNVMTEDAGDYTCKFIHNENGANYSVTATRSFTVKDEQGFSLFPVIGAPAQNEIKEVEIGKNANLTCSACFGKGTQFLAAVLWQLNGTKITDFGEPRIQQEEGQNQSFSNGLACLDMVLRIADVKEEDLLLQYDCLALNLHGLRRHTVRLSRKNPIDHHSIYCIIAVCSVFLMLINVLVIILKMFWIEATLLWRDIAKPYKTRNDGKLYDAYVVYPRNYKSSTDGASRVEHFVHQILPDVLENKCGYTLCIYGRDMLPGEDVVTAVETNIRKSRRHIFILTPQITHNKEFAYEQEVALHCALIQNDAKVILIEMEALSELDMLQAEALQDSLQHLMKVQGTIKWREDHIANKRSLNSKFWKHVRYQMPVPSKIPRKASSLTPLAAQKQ
# A number is an active result; – = inactive; ! = not active in a repeat. This excerpt belongs to a sample that is enriched for hits.
SMILES,ST2 inh
COc1ccc(OC)c(N=Cc2c(O)c(OC)cc(Br)c2Br)c1,–
COc1cc([N+](=O)[O-])ccc1-c1ccc(/C=C2\C(=O)ON=C2c2ccccc2)o1,34.0%
O=C(O)c1ccc2ccccc2n1,–
CCOc1ccc(C2CC(=O)N3CN(c4ccccc4F)CSC3=C2C#N)cc1 (configuration not stated),–
O=C1C(=Cc2ccc(-c3ccc([N+](=O)[O-])cc3Cl)o2)C(=O)c2ccccc21,–
Cc1ccc(-n2c(SCC(=O)N3CCc4ccccc43)nc3c(c2=O)SCC3)cc1,97.0%!
CC1=C(C(=O)Nc2ccccn2)C(c2ccncc2)n2ncnc2N1 (configuration not stated),–
N#Cc1c(C(F)(F)F)cc(NCCN2CCOCC2)n2c1nc1ccccc12,34.0%
O=C(c1ccc2c(c1)N(Cc1c(F)cccc1Cl)C(=O)CS2)N1CCC2(CC1)OCCO2,–
COc1ccc(CN2CCN(c3ccccc3OC)CC2)cc1OC,30%
COC(=O)c1sc2ccccc2c1NC(=O)c1ccccc1F,–
COc1cccc(NC(=O)/C(C#N)=C\c2cn(Cc3ccccc3)c3ccccc23)c1,35%
CCN(CC)C(=O)C1CCCN(Cc2ccc(Cl)cc2Cl)C1 (configuration not stated),–
COc1ccc(CNC(=O)c2ccc3c(c2)NC(=O)C2CCCCN32)cc1 (configuration not stated),–
CC1CCN(Cc2cc(Cn3ccnc3)c3cccnc3c2O)CC1,51%
CC(=O)N1c2c(cc(Br)cc2S(=O)(=O)Nc2ccc(C)c(F)c2)CC1C (configuration not stated),–
O=C(c1ccc2nc3sc4c(c3c(=O)n2c1)CCCC4)N1CCC2(CC1)OCCO2,–
CNc1cc(-c2ccc3ccccc3n2)c2cc[nH]c2n1,52%
NC(=O)CCc1c[nH]c2ccccc12,–
Cn1c(OCc2cccnc2)nc2c1c(=O)n(Cc1ccc(Cl)cc1)c(=O)n2C,–
CC(C)c1ccc(C2C(C#N)=C(N)OC3=C2C(=O)CC(C)(C)C3)cc1 (configuration not stated),–
Cc1cc(OCC(=O)Nc2ccccc2Cl)cc(C)c1Br,–
O=[N+]([O-])c1ccccc1CN1C[C@H](O)C[C@H]1c1nc(C2CC2)no1,–
c1cn(CCOc2ccc(CN3CCC4(CCOCC4)CC3)cc2)cn1,–
O=C1NCC2(CCCN(c3nc4ccccc4s3)CC2)O1 (configuration not stated),–
SMILES,ST2 inh
CN1C[C@@H](NC(=O)C2CCCCC2)C[C@H]1c1nc(-c2ccccc2)no1,–
COc1ccc(Br)cc1C1SCCN1S(=O)(=O)c1ccc(C)cc1C (configuration not stated),–
c1ccc(C2=NN3COc4ccccc4C3C2)cc1 (configuration not stated),–
COc1ccccc1N1CCN([C@H]2[C@@H]3OC[C@@H](O3)[C@@H](NCc3ccc(OC(F)(F)F)cc3)[C@@H]2O)CC1,–
COc1ccc(Cc2ccc(OC)cc2)cc1,–
CNC(=O)[C@@H]1C[C@@H](N)CN1C(=O)Cc1c[nH]c2ccccc12,–
CC12CN(S(=O)(=O)c3ccccc3)CC(C)(CN(S(=O)(=O)c3ccccc3)C1)C2O (configuration not stated),–
Fc1ccc(CSc2nnc(COc3ccc4c(c3)CCCC4)o2)cc1,–
COc1ccc(OC)c(N2C(=O)C3CCCCC3C2=O)c1 (configuration not stated),–
c1ccc(NC2CCN(Cc3cc4n(n3)CCCNC4)CC2)nc1,–
O=C(NCc1ccccc1)Nc1ccc(Cl)cc1,30.0%
O=C(Nc1cc2cccc([N+](=O)[O-])c2oc1=O)c1cccc(I)c1,–
COc1ccc(N(N)Cc2ccccc2)cc1,50%
COC(=O)c1ccc(CSc2nc3c(c(=O)n2-c2ccc(C)cc2)SCC3)o1,–
N#Cc1nc(COc2ccccc2Cl)oc1N1CCCCC1,65%
COc1ccccc1NS(=O)(=O)c1ccc(NC(C)=O)cc1,–
O=C(c1ccccc1NCc1ccccn1)N1CCC2(CCNCC2)CC1,–
Cc1ccccc1CSC1=NCCN1C(=O)c1ccco1,–
COc1ccc(C2C(C(=O)Nc3ccccn3)c3cc(OC)c(OC)cc3C(=O)N2C)cc1OC (configuration not stated),–
CCOc1ccc(C2CC(=O)N3CN(c4ccc(Br)cc4)CSC3=C2C#N)cc1 (configuration not stated),–
CCOC(=O)C1C(=O)C=C(c2ccco2)CC1c1ccc(OC)cc1 (configuration not stated),–
COc1ccc(Nc2cc(C)nc(Nc3ccc(NC(=O)c4ccc(F)cc4)cc3)n2)cc1,–
CC(C)C1CN(Cc2cc(-c3cccnc3)no2)CCCN1CC1CC1 (configuration not stated),–
CC1=NN(c2cccc(Br)c2)C(=O)/C1=C\c1ccc(N(C)C)cc1,–
CC1C(=O)C(C)C(c2ccc(F)cc2)NC1c1ccc(F)cc1 (configuration not stated),–
SMILES,ST2 inh
Cc1nonc1OCCNC(=O)C1(N2CCCCC2)Cc2ccccc2C1,–
CC1=CC(=NS(=O)(=O)c2cccc([N+](=O)[O-])c2)C=CC1=O,–
N=C1S/C(=C\c2ccc(O)cc2)C(=O)N1c1ccc(F)cc1,–
CCS(=O)(=O)NCc1nc2cccnc2n1Cc1ccccc1Cl,–
Cc1cc(NC(=O)c2cccc(CN3[C@@H]4CC[C@H]3CC(O)C4)c2)n(C)n1 (some centres not stated),–
Cc1ccc(C(=O)Nc2cc(NC(=O)CCN3CCCCO3)ccc2C)cc1,–
COc1ccc(Nc2cc(C)nc(-c3ccccc3)n2)cc1,–
CCOc1ccc(OCCn2cnc3ccccc3c2=O)cc1,–
CC1=NN(c2cccc(F)c2)C(=O)/C1=C/c1ccc(N(C)C)cc1,–
COc1ccccc1C1C(C#N)=C(C(=C=[N-])C#N)NC(O)(C2CC2)C1[n+]1ccc(C)cc1 (configuration not stated),–
COc1cccc(OCCOc2ccc(/C=C3\C(=O)NN(c4ccccc4)C3=O)cc2)c1,–
Oc1ccc(N=Cc2nc(-c3ccccc3)oc2O)cc1,–
CSCc1noc(CN2CCCC3(C2)CN(C)C(=O)O3)n1 (configuration not stated),–
CC1=C(C(=O)N2CCOCC2)C(c2ccc(Cl)cc2)n2c(nc3ccccc32)N1 (configuration not stated),–
CCCNC(=O)C(C)Sc1nc2nc(C)cc(C)n2n1 (configuration not stated),–
O=C(Nc1ccc2nc(-c3ccccn3)c(-c3ccccn3)nc2c1)N1CCOCC1,–
CCN(CC)C(=O)Cc1cn(C)c2ccccc12,–
CC(C)c1ccc2c(c1)CCC1[C@](C)(C(=O)O)CCC[C@]21C (some centres not stated),–
CCN1CCN(Cc2ccc(N(CC)CC)cc2)CC1,58%
Cc1ccc[n+](C2C(c3ccc([N+](=O)[O-])cc3)C(C#N)=C([S-])NC2(O)C2CC2)c1 (configuration not stated),50%
COc1ccc(Nc2ccc(OC)cc2)cc1,70.0%
COc1ccc(-c2n[nH]c(C)c2Oc2ccccc2)c(O)c1,–
COc1ccc(OC)c(CNC(=O)c2cc(-c3cccs3)nc3ccccc23)c1,–
CCCCCOc1ccc(/C=c2\sc3nc(=O)c(C)nn3c2=O)cc1OC,–
CC1C(=O)C(C)C(c2ccc(N(C)C)cc2)NC1c1ccc(N(C)C)cc1 (configuration not stated),36.0%!
N#Cc1nc(COc2ccc(Cl)cc2)oc1N1CCN(Cc2ccccc2)CC1,57%
Cc1cc(NCCN2CCOCC2)n2c(nc3ccccc32)c1C#N,–
CN1CCN([C@H]2CN(C3CCN(C(=O)c4ccccn4)CC3)C[C@@H]2O)CC1,–

# High-throughput results deposited in PubChem BioAssay by Paczesny and Yang Labs, IUPUI and University of Michigan.
